Reference: PubChem BioAssay (EPA / NIEHS)
Records with an inconclusive call do not appear. Some compounds were tested as several samples or in several runs, with calls that do not always agree. Activity calls are given as the source filed them. The calls were made as follows: active = hit-call score of the fitted dose curve at least 0.9, where 1 is the maximum; inconclusive = response in the unintended direction; inactive = score below 0.9.

Assays:
[1] = molecular target: Luciferin 4-monooxygenase (Photinus pyralis) (UniProt P08659); test: CCTE_Simmons_QuantiLum_inhib_2: CCTE's Firefly Luciferase Inhibition Assay, Simmons Lab (AID 2283767);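 as to AC50: potency for inhibitors that lower luciferase luminescence relative to DMSO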
How it was run: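 Cell-free recombinant firefly luciferase (5 ng/well) in 200mM potassium phosphate with 1 mg/ml BSA, 30 min at 37C with 8 concentrations from 5 nM to 87.5 uM [final], 0.5% DMSO. Luminescence read after D-luciferin (150uM)/dATP (147uM) reagent injection, pH 7.8; triplicates.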

[2] = ACEA_ER_AUC_viability: ACEA Biosciences xCELLigence Real-Time Cell Analysis on Estrogen Receptor Agonism for Viability (AID 2283782);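 also: continuous compound exposure with impedance area under curve over 80 h; hit means loss of impedance signal meaning reduced cell growth or viability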
How it was run: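 T47D cells preconditioned in phenol red-free RPMI with charcoal-stripped FBS, then dosed with 8-point 1:4 series from 100 uM (up to 0.5% DMSO). Impedance monitored up to ~80 h; area-under-curve loss versus DMSO taken as viability.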

[3] = ArunA_NOG_BranchPointsPerNeurite: ArunA Biomedical's Neurite Outgrowth (NOG) Assay for Branch Points Per Neurite (AID 2283759)
How it was run: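 Automated image analysis traced neurites (processes >10 um) from valid cell bodies after Hoechst and βIII-tubulin staining. hNN cells from H9 embryonic stem cells, 48 h exposure. Fitted bidirectionally against DMSO.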

[4] = test system: chicken Androgen Receptor (AR), gene 422165; test: ATG_chAR_XSP1: Attagene TRANS-FACTORIAL Multi-Species (XSP1) HepG2 Assay for chicken Androgen Receptor (AR) (AID 2283768)
How it was run: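 HepG2 cells transiently transfected with multiplexed GAL4-UAS reporter units expressing chimeric chicken AR-Gal4; 3 nM 6-alpha-fluorotestosterone for partial AR stimulation; 24 h after dosing, reporter mRNA by RT-PCR and capillary electrophoresis, gain-of-signal versus DMSO.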

[5] = test system: zebrafish Estrogen Receptor (ESR2B), gene 317733; test: ATG_zfER2b_XSP1: Attagene TRANS-FACTORIAL Multi-Species (XSP1) HepG2 Assay for zebrafish Estrogen Receptor (ESR2B) (AID 2283773)
How it was run: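 HepG2 cells transiently transfected with GAL4-UAS reporter units for chimeric zebrafish ER2b-Gal4, with 3 nM 6-alpha-fluorotestosterone present; reporter mRNA measured 24 h after dosing by RT-PCR and capillary electrophoresis, gain versus DMSO.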

[6] = test system: frog Estrogen Receptor (ESR2), gene 100174814; test: ATG_frER2_XSP1: Attagene TRANS-FACTORIAL Multi-Species (XSP1) HepG2 Assay for frog Estrogen Receptor (ESR2) (AID 2283774)
How it was run: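 HepG2 cells transiently transfected with GAL4-UAS reporter units expressing chimeric frog ER-Gal4; 3 nM 6-alpha-fluorotestosterone present. After 24 h dosing, reporter mRNA quantified by RT-PCR and capillary electrophoresis; gain-of-signal fitted relative to DMSO.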

[7] = ACEA_AR_agonist_AUC_viability: ACEA Biosciences xCELLigence Real-Time Cell Analysis on Androgen Receptor Agonism for Viability (AID 2283775);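 as to AC50: viability read 80 hours after compound addition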
How it was run: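 Real-time impedance tracking of 22Rv1 growth, readings every 5 min for 5 h then hourly; area-under-curve viability endpoint at 80 hours, relative to DMSO. Compounds at eight concentrations, 1:4 steps, top 100 uM, n = 2.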

[8] = test system: frog Estrogen Receptor (ESR1), gene 398734; test: ATG_frER1_XSP1: Attagene TRANS-FACTORIAL Multi-Species (XSP1) HepG2 Assay for frog Estrogen Receptor (ESR1) (AID 2283777)
How it was run: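 HepG2 cells transiently transfected with frog ER–GAL4 chimera and GAL4-UAS reporter, with 3 nM 6-alpha-fluorotestosterone present; 24 h dosing, reporter mRNA quantified by RT-PCR and capillary electrophoresis, gain of signal versus DMSO.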

[9] = test system: turtle Androgen Receptor (AR), gene 101947425; test: ATG_trAR_XSP1: Attagene TRANS-FACTORIAL Multi-Species (XSP1) HepG2 Assay for turtle Androgen Receptor (AR) (AID 2283786)
How it was run: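 HepG2 cells transiently transfected with a turtle AR–GAL4 chimera and GAL4-UAS reporter, co-treated with 3 nM 6-alpha-fluorotestosterone for partial stimulation. Reporter mRNA is quantified at 24 h by RT-PCR and capillary electrophoresis, gain-of-signal versus DMSO.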

[10] = test system: zebrafish Androgen Receptor (AR), gene 100005148; test: ATG_zfAR_XSP1: Attagene TRANS-FACTORIAL Multi-Species (XSP1) HepG2 Assay for zebrafish Androgen Receptor (AR) (AID 2283771)
How it was run: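 HepG2 cells were transiently transfected with a zebrafish AR-GAL4 reporter system and partially stimulated with 3 nM 6-alpha-fluorotestosterone. Reporter mRNA was measured after 24 h dosing by RT-PCR with capillary electrophoresis, and gain-of-signal was fitted relative to DMSO.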

[11] = molecular target: chicken Estrogen Receptor (ESR1), ESR1 (gene 396099) (UniProt P06212); test: ATG_chERa_XSP1: Attagene TRANS-FACTORIAL Multi-Species (XSP1) HepG2 Assay for chicken Estrogen Receptor (ESR1) (AID 2283779)
How it was run: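 HepG2 cells transiently transfected with GAL4-UAS reporter units for chimeric chicken ERα-Gal4, dosed 24 h with 3 nM 6-alpha-fluorotestosterone present. Reporter mRNA by RT-PCR and capillary electrophoresis; gain-of-signal fit versus DMSO.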

[12] = molecular target: Estrogen receptor (Homo sapiens) (UniProt P03372); test: ATG_hERa_XSP1: Attagene TRANS-FACTORIAL Multi-Species (XSP1) HepG2 Assay for human Estrogen Receptor (ESR1) (AID 2283780)
How it was run: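 HepG2 cells transiently transfected with GAL4-UAS reporter units and chimeric NR-Gal4 constructs; 24 h after dosing, reporter mRNA quantified by RT-PCR and capillary electrophoresis. Medium contained 3 nM 6-alpha-fluorotestosterone; activity fitted as gain-of-signal versus DMSO.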

[13] = test system: turtle Estrogen Receptor (ESR1), gene 101933533; test: ATG_trERa_XSP1: Attagene TRANS-FACTORIAL Multi-Species (XSP1) HepG2 Assay for turtle Estrogen Receptor (ESR1) (AID 2283781)
How it was run: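 Turtle ERa as a GAL4 chimera in transiently transfected HepG2 cells; reporter mRNA quantified 24 h after dosing by RT-PCR and capillary electrophoresis. 3 nM 6-alpha-fluorotestosterone present; gain of signal versus DMSO.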

AR (gene 367) [14] = molecular target: AR (gene 367) (UniProt P10275); test: ACEA_AR_agonist_80hr: ACEA Biosciences xCELLigence Real-Time Cell Analysis on Androgen Receptor Agonism for Proliferation (AID 2283783);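 also: hits increase impedance growth signal above DMSO baseline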
How it was run: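 Proliferation of 22Rv1 prostate cancer cells tracked by electrical impedance, endpoint taken at 80 hours after dosing. Eight-point 1:4 dilutions from 100 uM maximum final, duplicate; testosterone and MG132 as positive controls, assay media as negative.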

AR (gene 367) [15] = molecular target: AR (gene 367) (UniProt P10275); test: ACEA_AR_antagonist_80hr: ACEA Biosciences xCELLigence Real-Time Cell Analysis on Androgen Receptor Antagonism for Proliferation (AID 2283787);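 also: 22Rv1 human prostate cancer cells with growth followed by electrical impedance; hits lower the impedance growth signal relative to DMSO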
How it was run: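 22Rv1 cells in assay medium, growth tracked by electrical impedance; compounds eight-point 1:4 dilutions from 100 uM final, duplicate plates. Endpoint at 80 h; loss of signal versus DMSO.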

[16] = molecular target: GAL4 Transcription Factor (Internal Marker), GAL4 (gene 855828) (UniProt P04386); test: ATG_GAL4_XSP1: Attagene TRANS-FACTORIAL Multi-Species (XSP1) HepG2 Assay for GAL4 Transcription Factor (Internal Marker) (AID 2283789)
How it was run: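 HepG2 cells transiently transfected with multiplexed GAL4-UAS reporter units were exposed for 24 h with 3 nM 6-alpha-fluorotestosterone present. Reporter mRNA was quantified by RT-PCR, FAM labelling, HpaI digestion and capillary electrophoresis; background-control readout, gain-of-signal versus DMSO.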

[17] = molecular target: zebrafish Estrogen Receptor (ESR1), esr1 (gene 259252) (UniProt P57717); test: ATG_zfER1_XSP1: Attagene TRANS-FACTORIAL Multi-Species (XSP1) HepG2 Assay for zebrafish Estrogen Receptor (ESR1) (AID 2283772)
How it was run: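 Trans-activation readout: transfected zebrafish ER-Gal4 drives a UAS reporter in human HepG2 liver cells. After 24 h compound exposure (medium containing 3 nM 6-alpha-fluorotestosterone), induced reporter transcripts were quantified by RT-PCR with capillary electrophoresis, relative to DMSO.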

[18] = test system: zebrafish Estrogen Receptor (ESR2A), gene 317734; test: ATG_zfER2a_XSP1: Attagene TRANS-FACTORIAL Multi-Species (XSP1) HepG2 Assay for zebrafish Estrogen Receptor (ESR2A) (AID 2283778)
How it was run: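 HepG2 cells transiently transfected with GAL4-UAS reporter units driven by a zebrafish ESR2A–Gal4 chimera; 24 h compound exposure with 3 nM 6-alpha-fluorotestosterone present. Reporter mRNA measured by RT-PCR with fluorescent capillary electrophoresis, fitted positive versus DMSO.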

[19] = molecular target: Estrogen receptor beta (Homo sapiens) (UniProt Q92731); test: ATG_hERb_XSP1: Attagene TRANS-FACTORIAL Multi-Species (XSP1) HepG2 Assay for human Estrogen Receptor (ESR2) (AID 2283788)
How it was run: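 HepG2 cells transiently transfected with GAL4-UAS multiplexed reporter units, 3 nM 6-alpha-fluorotestosterone present; 24 h exposure. Reporter mRNA measured by RT-PCR, fluorescent labelling and capillary electrophoresis; gain of signal fitted against DMSO.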

[20] = ACEA_AR_antagonist_AUC_viability: ACEA Biosciences xCELLigence Real-Time Cell Analysis on Androgen Receptor Antagonism for Viability (AID 2283776);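 also: 22Rv1 human prostate cancer cells growing on impedance electrode plates; hits lower the growth signal relative to DMSO meaning cytotoxicity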
How it was run: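 Viability endpoint from label-free cell-index monitoring: 22Rv1 cultures treated with an eight-point 1:4 dilution series starting at 100 uM final, AUC at 80 h fitted against DMSO.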

Measured: AC50

AR (gene 367), sequence (P10275 whole entry, looked up): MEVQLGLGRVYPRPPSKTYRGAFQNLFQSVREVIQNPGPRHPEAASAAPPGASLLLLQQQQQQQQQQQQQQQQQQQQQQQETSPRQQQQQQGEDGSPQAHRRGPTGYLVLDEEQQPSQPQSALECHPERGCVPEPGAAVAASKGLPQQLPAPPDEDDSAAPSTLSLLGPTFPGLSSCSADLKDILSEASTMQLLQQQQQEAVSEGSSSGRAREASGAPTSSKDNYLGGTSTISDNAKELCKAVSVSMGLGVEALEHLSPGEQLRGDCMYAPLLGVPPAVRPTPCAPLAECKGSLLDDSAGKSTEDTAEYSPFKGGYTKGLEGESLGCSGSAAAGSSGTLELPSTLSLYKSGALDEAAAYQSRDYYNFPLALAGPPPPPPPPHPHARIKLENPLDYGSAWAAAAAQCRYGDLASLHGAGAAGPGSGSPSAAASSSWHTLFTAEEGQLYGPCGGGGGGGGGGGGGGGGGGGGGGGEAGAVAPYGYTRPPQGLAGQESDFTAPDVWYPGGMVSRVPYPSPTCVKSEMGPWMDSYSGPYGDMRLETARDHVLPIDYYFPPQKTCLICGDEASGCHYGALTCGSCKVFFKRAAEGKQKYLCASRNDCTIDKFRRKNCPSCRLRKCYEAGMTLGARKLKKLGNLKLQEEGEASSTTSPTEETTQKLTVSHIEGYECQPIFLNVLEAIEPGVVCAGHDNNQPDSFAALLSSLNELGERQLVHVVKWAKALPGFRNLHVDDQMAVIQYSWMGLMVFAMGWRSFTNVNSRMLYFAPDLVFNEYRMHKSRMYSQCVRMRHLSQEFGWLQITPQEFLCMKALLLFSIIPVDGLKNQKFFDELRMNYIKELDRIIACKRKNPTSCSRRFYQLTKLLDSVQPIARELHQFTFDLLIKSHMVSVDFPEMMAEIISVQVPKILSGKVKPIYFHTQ
Luciferin 4-monooxygenase (Photinus pyralis), sequence (P08659 whole entry, looked up): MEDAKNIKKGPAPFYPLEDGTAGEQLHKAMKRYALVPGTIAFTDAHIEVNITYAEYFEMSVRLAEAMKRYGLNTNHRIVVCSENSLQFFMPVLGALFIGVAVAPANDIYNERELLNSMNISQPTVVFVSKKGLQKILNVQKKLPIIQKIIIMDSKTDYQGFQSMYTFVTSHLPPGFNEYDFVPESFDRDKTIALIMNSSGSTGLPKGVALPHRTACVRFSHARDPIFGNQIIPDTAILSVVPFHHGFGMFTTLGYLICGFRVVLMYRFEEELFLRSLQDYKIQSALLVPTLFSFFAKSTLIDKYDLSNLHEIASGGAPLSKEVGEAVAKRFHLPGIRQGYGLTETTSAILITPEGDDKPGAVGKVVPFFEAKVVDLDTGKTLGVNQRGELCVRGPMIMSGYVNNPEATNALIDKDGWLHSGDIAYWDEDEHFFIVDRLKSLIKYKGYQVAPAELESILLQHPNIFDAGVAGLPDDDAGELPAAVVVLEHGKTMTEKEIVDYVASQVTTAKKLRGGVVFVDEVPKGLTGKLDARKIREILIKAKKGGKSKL
Estrogen receptor (Homo sapiens), sequence (P03372 whole entry, looked up, the tested form may be a part): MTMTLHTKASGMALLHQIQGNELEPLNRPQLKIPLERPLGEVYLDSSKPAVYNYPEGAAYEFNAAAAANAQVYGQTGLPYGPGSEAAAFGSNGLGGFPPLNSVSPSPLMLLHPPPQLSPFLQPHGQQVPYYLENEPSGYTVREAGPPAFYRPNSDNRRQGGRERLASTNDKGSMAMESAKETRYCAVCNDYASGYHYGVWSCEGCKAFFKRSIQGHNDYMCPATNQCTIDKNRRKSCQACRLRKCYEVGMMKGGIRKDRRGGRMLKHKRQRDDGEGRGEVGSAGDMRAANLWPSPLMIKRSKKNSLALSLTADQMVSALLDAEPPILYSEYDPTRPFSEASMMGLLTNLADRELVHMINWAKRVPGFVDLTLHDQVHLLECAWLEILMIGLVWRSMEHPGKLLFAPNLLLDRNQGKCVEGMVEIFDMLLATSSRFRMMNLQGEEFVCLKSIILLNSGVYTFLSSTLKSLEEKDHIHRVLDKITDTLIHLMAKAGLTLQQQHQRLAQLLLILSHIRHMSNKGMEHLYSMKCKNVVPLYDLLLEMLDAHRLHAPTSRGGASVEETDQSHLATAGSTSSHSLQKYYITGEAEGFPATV
chicken Estrogen Receptor (ESR1), ESR1 (gene 396099), sequence (P06212 whole entry, looked up, the tested form may be a part): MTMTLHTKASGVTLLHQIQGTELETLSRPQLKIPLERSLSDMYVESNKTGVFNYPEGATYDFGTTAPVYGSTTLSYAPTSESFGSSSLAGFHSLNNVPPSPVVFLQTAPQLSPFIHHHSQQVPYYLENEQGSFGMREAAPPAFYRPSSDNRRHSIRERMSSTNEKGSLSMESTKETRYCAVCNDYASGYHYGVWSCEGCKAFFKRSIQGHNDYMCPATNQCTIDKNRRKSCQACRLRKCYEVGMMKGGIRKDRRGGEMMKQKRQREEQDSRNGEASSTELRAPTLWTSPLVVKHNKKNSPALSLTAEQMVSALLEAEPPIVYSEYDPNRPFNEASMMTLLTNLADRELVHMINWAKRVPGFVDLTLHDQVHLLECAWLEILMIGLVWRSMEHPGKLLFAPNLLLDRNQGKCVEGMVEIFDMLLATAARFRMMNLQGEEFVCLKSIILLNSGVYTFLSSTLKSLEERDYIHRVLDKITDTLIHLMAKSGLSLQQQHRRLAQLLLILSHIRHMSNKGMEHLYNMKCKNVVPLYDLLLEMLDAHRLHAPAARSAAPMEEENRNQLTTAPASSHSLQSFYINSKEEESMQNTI
GAL4 Transcription Factor (Internal Marker), GAL4 (gene 855828), sequence (P04386 whole entry, looked up, the tested form may be a part): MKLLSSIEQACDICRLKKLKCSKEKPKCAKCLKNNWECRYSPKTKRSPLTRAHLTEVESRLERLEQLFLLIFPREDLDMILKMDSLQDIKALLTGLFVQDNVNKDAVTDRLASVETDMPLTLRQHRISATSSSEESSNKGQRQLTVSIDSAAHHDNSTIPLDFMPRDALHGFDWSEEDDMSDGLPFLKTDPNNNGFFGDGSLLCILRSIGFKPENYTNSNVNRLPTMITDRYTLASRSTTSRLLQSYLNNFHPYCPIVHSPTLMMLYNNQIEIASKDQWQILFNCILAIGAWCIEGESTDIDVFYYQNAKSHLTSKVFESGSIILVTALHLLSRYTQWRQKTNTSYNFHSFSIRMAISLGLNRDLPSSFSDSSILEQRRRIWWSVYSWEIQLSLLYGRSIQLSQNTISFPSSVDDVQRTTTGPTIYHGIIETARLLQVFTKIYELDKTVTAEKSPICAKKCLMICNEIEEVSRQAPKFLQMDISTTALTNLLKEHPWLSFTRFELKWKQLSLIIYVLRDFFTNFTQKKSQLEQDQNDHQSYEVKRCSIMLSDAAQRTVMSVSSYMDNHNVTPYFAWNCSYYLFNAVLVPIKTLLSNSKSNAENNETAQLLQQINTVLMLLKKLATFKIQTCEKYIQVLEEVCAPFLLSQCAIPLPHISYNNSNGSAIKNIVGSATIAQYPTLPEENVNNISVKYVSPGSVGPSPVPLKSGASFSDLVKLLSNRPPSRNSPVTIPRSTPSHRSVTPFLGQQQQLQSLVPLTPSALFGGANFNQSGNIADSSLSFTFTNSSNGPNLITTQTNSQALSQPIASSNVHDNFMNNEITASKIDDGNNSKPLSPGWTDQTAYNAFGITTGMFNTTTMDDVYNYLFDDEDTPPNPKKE
Estrogen receptor beta (Homo sapiens), sequence (Q92731 whole entry, looked up, the tested form may be a part): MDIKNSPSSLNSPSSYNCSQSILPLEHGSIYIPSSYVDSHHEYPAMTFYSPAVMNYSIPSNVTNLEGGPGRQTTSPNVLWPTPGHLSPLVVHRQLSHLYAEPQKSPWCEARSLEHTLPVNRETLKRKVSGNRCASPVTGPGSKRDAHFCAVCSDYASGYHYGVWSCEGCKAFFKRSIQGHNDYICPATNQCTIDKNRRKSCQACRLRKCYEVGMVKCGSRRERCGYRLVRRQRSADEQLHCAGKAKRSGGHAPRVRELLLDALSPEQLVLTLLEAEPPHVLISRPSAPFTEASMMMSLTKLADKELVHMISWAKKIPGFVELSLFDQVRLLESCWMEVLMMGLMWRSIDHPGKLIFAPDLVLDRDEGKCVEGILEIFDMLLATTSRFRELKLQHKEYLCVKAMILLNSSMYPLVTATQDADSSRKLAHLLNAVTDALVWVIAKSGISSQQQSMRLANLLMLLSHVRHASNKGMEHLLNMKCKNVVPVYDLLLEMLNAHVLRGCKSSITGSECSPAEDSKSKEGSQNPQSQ
zebrafish Estrogen Receptor (ESR1), esr1 (gene 259252), sequence (P57717 whole entry, looked up, the tested form may be a part): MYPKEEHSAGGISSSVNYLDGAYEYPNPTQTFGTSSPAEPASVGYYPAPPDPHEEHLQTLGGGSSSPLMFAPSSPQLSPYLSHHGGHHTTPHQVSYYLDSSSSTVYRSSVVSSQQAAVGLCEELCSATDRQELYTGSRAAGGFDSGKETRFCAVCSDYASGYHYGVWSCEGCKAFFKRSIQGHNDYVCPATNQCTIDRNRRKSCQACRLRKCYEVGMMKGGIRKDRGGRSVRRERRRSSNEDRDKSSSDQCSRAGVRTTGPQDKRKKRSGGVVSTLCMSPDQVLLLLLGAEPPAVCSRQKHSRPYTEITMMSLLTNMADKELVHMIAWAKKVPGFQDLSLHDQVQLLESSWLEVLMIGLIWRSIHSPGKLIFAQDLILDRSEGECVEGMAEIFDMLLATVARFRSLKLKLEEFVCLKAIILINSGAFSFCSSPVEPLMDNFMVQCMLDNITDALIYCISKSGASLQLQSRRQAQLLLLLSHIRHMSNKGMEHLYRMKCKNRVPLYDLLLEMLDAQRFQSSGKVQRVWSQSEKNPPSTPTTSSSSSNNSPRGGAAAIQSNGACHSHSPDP

COP(=S)(OC)Oc1ccc([N+](=O)[O-])cc1
inactive: [1] | [2]

O=S(=O)(O)C(F)(F)C(F)(F)C(F)(F)C(F)(F)C(F)(F)C(F)(F)C(F)(F)C(F)(F)F
inactive: [3] | [1] | [5] | [7] | [2]
active: [4] 148 µM | [6] 49.8 µM | [7] 50 µM | [8] 84 µM | [2] 80 µM | [9] 130 µM

COc1nn(CSP(=S)(OC)OC)c(=O)s1
active: [7] 78.7 µM
inactive: [1] | [2]

CNC(=O)/C=C(\C)OP(=O)(OC)OC
inactive: [1]

O=S1OCC2C(CO1)C1(Cl)C(Cl)=C(Cl)C2(Cl)C1(Cl)Cl (stereo unspecified)
inactive: [10] | [8] | [11] | AR (gene 367) [14]
active: [5] 4.8 µM | [6] 10 µM | [7] 23.1 µM | [12] 1.98 µM | [13] 1.98 µM | [2] 71.8 µM | AR (gene 367) [15] 9.11 µM

CCC(C)Nc1c([N+](=O)[O-])cc(C(C)(C)C)cc1[N+](=O)[O-] (stereo unspecified)
inactive: [3] | [7] | [2]

CCOCN(C(=O)CCl)c1c(C)cccc1CC
inactive: [11] | [12] | [16]
active: [5] 29.5 µM | [6] 77.1 µM | [7] 50 µM | [2] 79.5 µM

CNC(=O)Oc1cccc(N=CN(C)C)c1
active: [2] 50.5 µM
inactive: [1] | [7]

Oc1cc(Cl)ccc1Oc1ccc(Cl)cc1Cl
active: [6] 7.05 µM | [7] 17.3 µM | [18] 4.96 µM | [13] 5.85 µM | [2] 21.9 µM [middle of 6 runs]
inactive: [3] | [1] | [10] | [17] | [8] | [11] | [19] | [16]

CCCN(CCC)c1c([N+](=O)[O-])cc(C(F)(F)F)cc1[N+](=O)[O-]
active: [4] 47.9 µM | [5] 44.3 µM | [6] 33.1 µM | [7] 80.7 µM | [8] 7.74 µM | [11] 27.2 µM | [13] 27.9 µM | AR (gene 367) [15] 62.7 µM
inactive: [17] | [12] | AR (gene 367) [14]

CC(C)N(C(=O)COc1nnc(C(F)(F)F)s1)c1ccc(F)cc1
active: [7] 21.4 µM

O=C1c2ccccc2C(=O)N1SC(Cl)(Cl)Cl
inactive: [1] | [2]
active: [7] 8.53 µM | [20] 19.2 µM

CC1(C)C(C=C(Cl)Cl)C1C(=O)OC(C#N)c1ccc(F)c(Oc2ccccc2)c1 (stereo unspecified)
active: [5] 35.5 µM | [6] 27 µM | [7] 67.2 µM | [8] 13.9 µM | [11] 27.5 µM | [13] 27.5 µM | [2] 74.3 µM
inactive: [4] | [10] | [18] | [12] | [19]

CNC(=O)CSP(=S)(OC)OC
active: [1] 34.2 µM

N#CN
inactive: [1] | [7] | [2]
